# Source: PubChem BioAssay (several laboratories)
# Most compounds without a hit are left out; they make up all but 4.3% or so of the library.
# rCAG binder = molecules binding r(CAG) RNA repeats; inhibition, % at 3 µM; 370,000 tested, 1.3% active; r(CAG) RNA repeat, TO-PRO-1 dye displacement fluorescence;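 active means inhibition above the plate cutoff, the mean of all test compounds on that plate plus 3 SD, cut at about 35% in these data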;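 further: 0% = DMSO alone and 100% = 100 µM mitoxantrone as full dye displacement; higher means more dye released from RNA so lower well fluorescence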
# GRIN3A LBD mod = modulators (binders) of human NR3A ligand-binding domain; NR3A LBD differential scanning fluorimetry, Tm shift; 0% = protein alone, 100% = glycine-bound protein; Tm shift relative to glycine control, % at 25 µM; 340,000 tested, 2.5% active; AID 1259313;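 active means melting temperature shift of at least 10% of the positive control shift, at one fixed dose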
# FAS-TE inh = inhibitors of human fatty acid synthase thioesterase domain; P49327; recombinant FAS-TE, OMFH fluorogenic substrate, fluorescence endpoint; inhibition, % at 15 µM; 360,000 tested, 0.67% active;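 active means compounds whose normalised, plate-corrected inhibition of enzyme fluorescence in the single-dose primary screen is 50% or more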;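 further: 0% = DMSO with enzyme and 100% = substrate without enzyme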
# NadD inh = inhibitors of Staphylococcus aureus NadD | AID 602399 | purified NadD enzyme, colorimetric absorbance read-out | inhibition, % at 20 µM | 360,000 tested, 0.78% active; in the data active means inhibition above about 26%
# The depositor's hits bear a star; . = no result given.
SMILES,rCAG binder,GRIN3A LBD mod,FAS-TE inh,NadD inh
CCN(CC)C(=O)CC[C@H]1CC[C@]2(CCCN(S(C)(=O)=O)C2)O1,2,.,.,.
COC(=O)[C@]12C[C@H](CC(=O)NCC34CC5CC(CC(C5)C3)C4)C(=O)N(CCc3ccc(OC)c(OC)c3)C1=C[C@H](C(C)C)O[C@@H]2C1CC1,6,.,.,.
CC1=NN(c2ccccc2)C(=O)C1N=Nc1ccc(S(N)(=O)=O)cc1 (centres undefined),6,-1,4,-2
COc1cc(C(=O)Nc2scc(-c3ccccc3)c2C(=O)O)cc(OC)c1OC,49*,-4,-1,-3
O=S(=O)(c1ccc2nc(-c3ccco3)c(-c3ccco3)nc2c1)N1CCOCC1,69*,-4,2,11
CC(C)C[C@@H]1NC(=O)[C@@H]2CSCCS(=O)(=O)N2C1=O,0,.,.,.
CC(=O)N/C(=C\c1ccc(F)cc1)C(=O)NC(Cc1c[nH]c2ccccc12)C(=O)O (centres undefined),0,14*,-12,-4
O=C(N/N=C/c1c[nH]c2ccccc12)c1ccc(Cl)cc1,4,37*,1,-1
COC(=O)[C@]12C[C@H](CC(=O)NCc3cccs3)C(=O)N(CCC3=CCCCC3)C1=C[C@H](C(C)(C)C)O[C@@H]2C,1,.,.,.
Cc1ccc(-n2c(=O)c3sccc3n(Cc3cc(=O)n4cc(Cl)ccc4n3)c2=O)cc1F,3,15*,7,3
CCOC(=O)N1CCN(C(=O)C[C@H]2C[C@@]3(C(=O)OC)C(=C[C@H](C(C)(C)C)O[C@@H]3C)N(CCc3ccc(OC)c(OC)c3)C2=O)CC1,3,.,.,.
Cc1ccc(S(=O)(=O)N2[C@@H](c3ccc(Cl)cc3)C(C(=O)O)=CC[C@H]2c2cccc(Cl)c2)cc1,13,-11,8,4
COc1ccccc1Cc1noc(COc2cccc(C)c2C)n1,9,22*,16,0
C/C(=N\Nc1ccc([N+](=O)[O-])cc1)c1cc2ccccc2o1,15,27*,26,-2
O=C(CSc1nc2ccccc2s1)N1N=C(c2cccs2)CC1c1ccc(F)cc1 (centres undefined),9,9,27,0
Cc1cccc(-n2[nH]c(C)c(C=Nc3ccc4[nH]c(=O)[nH]c4c3)c2=O)c1,4,32*,-4,-14
Cc1cccc(NC(=O)c2cccc3c2-c2ccccc2C3=O)c1C,4,.,.,.
CCOc1ccc(-n2c(SCC(=O)Nc3cccc4ccccc34)nnc2-c2ccccc2)cc1,4,.,.,.
Fc1ccc(-c2csc3ncnc(N4CCc5ccccc5C4)c23)cc1,-1,11*,26,7
O=[N+]([O-])c1cccc(-c2cc3ccccc3[nH]2)c1,9,34*,21,-4
COCc1cc(/C=N\NC(=O)c2ccc(Cl)cc2)ccc1OC,1,11*,-5,3
Cc1cccc(Cn2c(C)nc3ccc([N+](=O)[O-])cc3c2=O)c1,-2,-1,40,-5
O=C(NCc1ccc(F)cc1)c1ccc(S(=O)(=O)Nc2cccc(C(F)(F)F)c2)cc1,27,29*,23,-8
CCC(=O)NC(=S)Nc1ccc(NC(=O)c2ccc(C)c([N+](=O)[O-])c2)cc1,6,34*,-5,2
O=C(Nc1cc(-c2ccccc2)cs1)c1ccco1,3,12*,10,-12
SMILES,rCAG binder,GRIN3A LBD mod,FAS-TE inh,NadD inh
CNC(=O)c1c(NC(=O)CCS(=O)(=O)c2ccc(Cl)cc2)sc2c1CCN(C(=O)OC)C2,4,10*,-1,-2
O=S(=O)(CC1NCc2cc(F)ccc21)NC1CCCC1 (centres undefined),9,.,.,.
CCC(=O)c1c[nH]c(C(=O)NCCCn2ccnc2)c1,2,12*,-5,-2
Cc1[nH]c2ccccc2c1SCC(=O)NNC(=O)Nc1ccc(OC(F)(F)F)cc1,-1,12*,25,-9
C/C(CCc1ccc2c(c1)OCO2)=N\N=C(/N)SC1CC(=O)N(c2ccc(Cl)cc2)C1=O (centres undefined),22,16*,17,16
CCc1ccc(NC(=O)CSc2n[nH]c(C)c2[N+](=O)[O-])cc1,10,-5,11,-2
C=CCN1C(=O)[C@H](CC(=O)N2CCCC2)[C@@]2(C(=O)OCC)CCCC=C12,1,.,.,.
O=C(N/N=C/c1cc2c(cc1Cl)OCO2)c1ccc2c(c1)OCCO2,-1,-1,2,4
COc1cccc(NC(=O)n2ccc3ccc(-c4ccc5ccn(C(=O)Nc6cccc(OC)c6)c5c4)cc32)c1,31,.,.,.
O=C(/C=C/c1ccccc1)Nc1cccc(C(=O)NCCc2ccccc2)c1,2,17*,8,-10
CCOC(=O)Nc1ccc2nc(N3CCCCCC3)sc2c1,-2,21*,4,-4
Cc1cccc(NCC(=O)N/N=C\c2ccccn2)c1,-4,0,-4,-4
O=C(NC1CC1)c1ccc(NS(=O)(=O)c2ccc(F)cc2)cc1,2,27*,-6,-3
O=C(NNC(=O)c1cccs1)c1ccc(Br)o1,2,-1,-9,-7
COc1cc([N+](=O)[O-])ccc1NC(=O)Nc1nc2c(s1)CCCC2,16,11*,2,10
COc1ccccc1CNC(=O)C[C@H]1CC[C@H]2[C@H](COc3ccc(NS(=O)(=O)c4ccc(C)cc4)cc3C(=O)N2C)O1,8,.,.,.
COCc1c(C(=O)N/N=C/c2cccc3ccccc23)nnn1-c1nonc1N,0,31*,-4,0
CCCCCNC(=O)C1CC=CCC1C(=O)O (centres undefined),2,12*,-2,1
CC(C)(C)c1ccc(S(=O)(=O)NC(=O)C2(C)CCN2C(=O)C2CCCCC2)cc1 (centres undefined),21,.,-7,5
Cc1nc(N)sc1-c1csc(Nc2cc(N(C)C)ccc2Cl)n1,34,.,-12,42*
CCN(CC)c1ccc(C=C2C(=O)OC(c3ccccc3)OC2=O)cc1 (centres undefined),-2,32*,-5,6
O=C(CNC(=O)c1ccco1)N=Nc1c(O)[nH]c2ccc([N+](=O)[O-])cc12,5,-1,9,0
CCOC(=O)Cc1csc(NC(=O)c2sc3nc4cc(C)ccc4cc3c2N)n1,16,28*,-30,5
COc1ccc(C(=O)NC(=S)Nc2ccc(S(N)(=O)=O)cc2)cc1,-2,-4,-2,1
CN(C)N1C(=O)/C(=C/c2ccco2)SC1=Nc1ccccc1,20,-1,3,-2
SMILES,rCAG binder,GRIN3A LBD mod,FAS-TE inh,NadD inh
C#CCNC(=O)C[C@@H]1C(=O)N(CC=C)C2=CCCCC[C@]21C(=O)OC,5,.,.,.
COc1ccc(/C=N\NC(=O)c2ccc(F)cc2)cc1COc1cc(F)ccc1[N+](=O)[O-],15,-4,13,12
CC(C)CNC(=O)OCc1cn(Cc2cccc(C(F)(F)F)c2)nn1,-1,.,.,.
Cc1cc(C(=O)N2CCCC(N3CCN(c4cccc(C(F)(F)F)c4)CC3)C2)no1 (centres undefined),-9,20*,2,3
Cc1cccc(N=C2NC(=O)S/C2=C\c2ccco2)c1,20,-7,2,1
Cc1cccc(C(=O)Nc2sc(-c3ccccc3)cc2C(=O)O)c1,94*,0,8,0
CC(=O)c1cccc(Nc2nc(-c3ccccc3)nc3ccccc23)c1,17,23*,13,5
CCCC(=O)OC12CCCN(C1)/C(=C/c1ccc(OC)cc1)C2 (centres undefined),0,.,.,.
N#CCC(CNc1ncc(C(F)(F)F)cc1Cl)OC(=O)c1ccc(Cl)cc1 (centres undefined),-4,11*,35,1
O=C(O)CCCN1C(=O)/C(=C/c2ccc(-c3nc4ccccc4s3)o2)SC1=S,18,26*,-1,11
CCC(C)NC(=O)c1cc2cc3ccc(OC)cc3nc2o1 (centres undefined),-6,-2,9,-10
